Experimental findings from PubChem BioAssay AID1851 (National Center for Advancing Translational Sciences (NCATS), 2009) are described below.

Molecules are shown by their SMILES. Several values for one entry are separate records, joined by “and”; a condition that tells them apart may be missing. Equal values may be shown once. The campaign covered roughly 16,000 compounds. About 2,600 (16%) were called active. Not shown: some 20% with an inconclusive outcome. Shown is part of a subset that was picked to be rich in actives. A number with no mark means an inactive call. Calls come from the whole dose curve; as a rule, active = well fitted curve in the direction sought with a large enough effect; inconclusive = small, poorly fitted or top-dose-only effect, or effect the other way; inactive = no such curve, though single readings can be large or run the other way.

By AC50 is commonly meant the concentration giving half of the maximal activity seen.
% is set by controls: 0 for no effect and ±100 for the full control effect.

Sequence of Cytochrome P450 2D6 (Homo sapiens) (P10635 whole entry, looked up): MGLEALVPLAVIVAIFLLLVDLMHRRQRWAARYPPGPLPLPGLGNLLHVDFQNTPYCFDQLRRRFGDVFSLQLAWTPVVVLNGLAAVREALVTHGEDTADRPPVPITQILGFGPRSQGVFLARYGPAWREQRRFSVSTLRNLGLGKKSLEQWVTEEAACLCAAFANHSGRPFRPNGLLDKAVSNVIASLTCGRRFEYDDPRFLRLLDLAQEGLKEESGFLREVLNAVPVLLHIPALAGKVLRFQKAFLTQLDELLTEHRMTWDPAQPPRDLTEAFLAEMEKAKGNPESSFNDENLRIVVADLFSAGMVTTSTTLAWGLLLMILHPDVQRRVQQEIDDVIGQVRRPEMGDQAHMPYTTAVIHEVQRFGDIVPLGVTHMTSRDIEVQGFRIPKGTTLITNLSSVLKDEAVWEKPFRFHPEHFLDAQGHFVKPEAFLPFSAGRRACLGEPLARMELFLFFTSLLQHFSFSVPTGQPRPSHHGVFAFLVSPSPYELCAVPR

The experiment addresses Cytochrome P450 2D6 (Homo sapiens) (UniProt P10635). Nature of the experiment: Cytochrome panel assay with activity outcomes. As to conditions: recombinant CYP, pro-luciferin dealkylation, luminescence, p450-cyp2d6; series mostly up to 57.1 µM.
`CC(=O)O[C@H]1CC[C@@]2(C)[C@@H](CC[C@H]3[C@H]2CC(=O)[C@@]2(C)[C@@H]3C[C@H]3CC(C)=CC(=O)[C@H]32)C1`: the activity, negative = inhibition is 2.72% [at 11.4 µM].
Take `Nc1ccccc1O.O.O=C(O)[C@H]1[O][Sb][O][C@H]1C(=O)O`: the activity, negative = inhibition was -5.13% [at 11.4 µM].
As for `CN(N=O)C(=O)N[C@H]1[C@@H](O)[C@H](O)[C@H](CO)O[C@@H]1O`, the AC50 entry is “inactive”.
The same measure, in the same setting: to `Cc1ccccc1OCCN=Cc1c(O)n(C)c(=O)n(C)c1=O` belongs “inactive”.
Regarding `COCCCN1CCN(c2nnc3n2-c2sc(Br)cc2C(c2ccccc2Cl)=NC3)CC1`, the AC50 result was “inactive”.
Turning to `O=C1C2CCN(CC2)C1(CO)CO`, the AC50 result is “inactive”.
Take `O=S(=O)(O)/C(=C\c1ccccc1)c1ccccc1` (tested in a mixture with another compound): the activity, negative = inhibition is -7.27% [at 11.4 µM].
For `CC(C)[N+](C)(CCOC(=O)C1c2ccccc2Oc2ccccc21)C(C)C`, the AC50 is 31.6 µM (active) and 1.26 µM (active).
As to `FC(F)(F)c1nc2ccc(SSc3ccc4nc(C(F)(F)F)[nH]c4c3)cc2[nH]1`, the activity, negative = inhibition is -8.27% [at 11.4 µM].
Take `O=C1C[C@@H](c2ccc(O)cc2)Oc2cc(O)cc(O)c21`: the AC50 entry is “inactive”.
For `CCCCCCC[n+]1ccc(-c2cc[n+](CCCCCCC)cc2)cc1`, the AC50 was 7.94 µM (active).
Same read-out and setting: the entry for `C/C=C1\C[C@H](C)[C@@](O)(CO)C(=O)OCC2=CCN3CC[C@@H](OC1=O)[C@@H]23` is “inactive”; for `Clc1ccc(C2=CCC[C@H]3CC[C@@H]2N3)cn1` it is “inactive”; for `CC(NCc1ccc(Cl)cc1)C(O)c1ccccc1` (stereo unspecified) it is 0.0708 µM (active).
The same measure, in the same setting: to `C[N+]1([O-])[C@@H]2CC(OC(=O)[C@@H](CO)c3ccccc3)C[C@@H]1[C@H]1O[C@H]12` (stereo partly specified) belongs “inactive”; to `N#CC(C#N)=Cc1cc(O)c(O)c(O)c1`, “inactive”.
For `CC(C)CN1CC2(CCN(C(=O)Oc3ccccc3)CC2)C1`, the AC50 entry was “inactive”.
On the same count and under the same terms, the entry for `O=c1cc(-c2ccc(O)cc2)oc2c([C@H]3O[C@@H](CO)[C@@H](O)[C@@H](O)[C@@H]3O)c(O)cc(O)c12` is “inactive”; for `CC[C@@]1(c2ccc(N)cc2)CCC(=O)NC1=O` it is “inactive”.
On the same count and under the same terms, to `Cc1ccc(N2C(=O)/C(=C/N3CCN(C(=O)c4ccco4)CC3)C(=O)NC2=S)cc1C` belongs 0.0282 µM (active); to `CCC1=C(C[C@H]2NCCc3ccccc32)C[C@@H]2c3cc(OC)c(OC)cc3CCN2C1`, 2.51 µM (active); to `O=C(Nc1ccccc1)N1CC[C@@]2(CCCN(C(=O)Oc3ccccc3)C2)C1`, “inactive”.
Regarding `NCCCC[C@H](N[C@@H](CCc1ccccc1)C(=O)O)C(=O)N1CCC[C@H]1C(=O)O`, the AC50 entry is “inactive”.
Consider `CCCN1CCC[C@H](c2cccc(O)c2)C1`, for which the AC50 result was “inactive”.
Still for that read-out and setting: the entry for `CCCCN1C(=O)C(C2c3ccccc3C(=O)N2Cc2ccccc2)C(=O)NC1=S` (stereo unspecified) is “inactive”; for `CC(=Nc1c(C)n(C)n(-c2ccccc2)c1=O)c1c(O)n(Cc2ccccc2)c(=O)[nH]c1=O` it is “inactive”.
For `O=C(c1ccncc1)N1CCC2(CC1)CN(Cc1ccccc1)C2`, the AC50 was 6.31 µM (active).
Turning to `c1ccc([C@H]2CNCc3ccccc32)cc1`, the AC50 is 5.01 µM (active).
On the same count and under the same terms, the entry for `CCCn1c(C)c(C(=O)c2ccc3ccccc3c2)c2ccccc21` is “inactive”.
On to `C[C@@H]1O[C@H](OC2[C@@H](O)[C@H](O)C(O)[C@H](O)[C@H]2O)[C@@H](N)C[C@@H]1N=C(N)C(=O)O` (stereo partly specified), for which the activity, negative = inhibition is 3.95% [at 11.4 µM].
Turning to `[N-]=[N+]=CC(=O)CC[C@H](N)C(=O)O`, the activity, negative = inhibition was -11.2% [at 11.4 µM].
Consider `Cc1ccc(S(=O)(=O)NCC2CCC(C(=O)N3CCC4(CC3)OCCO4)CC2)cc1` (stereo unspecified), for which the AC50 entry was “inactive”.
The same measure, in the same setting: the figure for `CCN1CCC[C@@H](OC(=O)C(c2ccccc2)c2ccccc2)C1` is 1.58 µM (active); for `CCN1C[C@]2(COC(=O)c3ccccc3N3C(=O)C[C@H](C)C3=O)CC[C@H](OC)[C@@]34[C@@H]5C[C@H]6[C@H](OC)[C@H]5[C@](O)(C[C@@H]6OC)[C@@](O)([C@@H](OC)[C@@H]23)[C@@H]14` it is “inactive”.
Still for that read-out and setting: to `O=C(COc1ccc2ccccc2c1)N1CCN(CC2CC3C=CC2C3)CC1` (stereo unspecified) belongs 5.01 µM (active); to `CC1(C)N=C(N)N=C(N)N1c1cccc(C(=O)Nc2ccc(S(=O)(=O)F)cc2)c1`, 2 µM (active); to `CCC1=C(C[C@H]2NCCc3cc(OC)c(OC)cc32)C[C@H]2c3ccccc3CCN2C1`, 0.316 µM (active).
Turning to `CC(=NCc1ccco1)c1c(O)n(-c2ccccc2)c(=O)[nH]c1=O`, the AC50 entry was “inactive”.
On the same count and under the same terms, to `O=C1c2ccccc2-c2cc([N+](=O)[O-])c([N+](=O)[O-])cc21` belongs 3.16 µM (active).
With `Cc1ccccc1-n1c(O)c(C=Nc2ccc(N(C)C)cc2)c(=O)[nH]c1=O`, the AC50 entry was “inactive”.
As to `CC[C@@]1(O)C(=O)OCc2c1cc1n(c2=O)Cc2cc3c(NC(=O)CN)cccc3nc2-1`, the activity, negative = inhibition is 3.66% [at 11.4 µM].
For the molecule `O=C(O)C[C@H]1NCc2cc3ccccc3nc21`, the activity, negative = inhibition was 3.21% [at 11.4 µM].
For the molecule `COc1cc2c(cc1OC)[C@@]13CCN4CC5=CCO[C@H](CC(=O)O)[C@@H]([C@H]1N2)[C@H]5C[C@H]43`, the activity, negative = inhibition is -8.05% [at 11.4 µM].
Regarding `N[C@@H](CCCCP(=O)(O)O)C(=O)O`, the AC50 result was “inactive”.
On the same count and under the same terms, to `Cc1sc2c(c1C)C(c1ccc(C(C)(C)C)cc1)=NCC(=O)N2CC(=O)Nc1nccs1` belongs “inactive”.
As to `C=Cn1ccnc1P(=S)(c1nccn1C=C)C1CCCCC1`, the AC50 result is “inactive”.
Same read-out and setting: to `Fc1ccc(CCNCc2cccc(Cl)c2)cc1` belongs 0.794 µM (active).
On the same count and under the same terms, to `CC(C)Oc1cccnc1N(C)C1CCN(Cc2ccccc2)CC1` belongs 7.94 µM (active); to `CC(C)C[C@H]1C(=O)N2CCC[C@@H]2[C@]2(O)O[C@](NC(=O)[C@@H]3C=C4c5cccc6[nH]c(Br)c(c56)C[C@H]4N(C)C3)(C(C)C)C(=O)N12`, “inactive”; to `CCN1C[C@]2(C)CC[C@@H](O)[C@]34[C@@H]5CC6[C@@H](OC)C[C@@](O)([C@H]5[C@@H]6O)[C@@H](C[C@@H]23)[C@H]14`, “inactive”.
On the same count and under the same terms, to `CN1C(=O)CCS(=O)(=O)[C@@H]1c1ccc(Cl)cc1` belongs “inactive”; to `CC[C@H](Oc1ccc(Cl)cc1)C(=O)OC1C[C@H]2CC[C@@H](C1)N2C` (stereo partly specified), 0.00631 µM (active).
`Oc1ccc([C@H](O)[C@@H]2CCCCN2)cc1O`: the activity, negative = inhibition is 15.6% [at 11.4 µM].
The same measure, in the same setting: the figure for `CC(=O)[C@]1(O)CC[C@@H]2[C@H]3C[C@@H](C)C4=CC(=O)CC[C@@]4(C)[C@H]3[C@@H](O)C[C@]21C` is 1.26% [at 11.4 µM].
As to `NNC(N)=O`, the AC50 result was “inactive”.
Regarding `N#Cc1ccc(CN2CC[C@@]3(CCCNC3)C2)cc1`, the AC50 result is “inactive”.
As to `CCn1cnc2c(Nc3cccc(Cl)c3)nc(N[C@@H]3CCCC[C@H]3N)nc21`, the AC50 is 25.1 µM (active).
Same read-out and setting: the figure for `C[C@@H](C(=O)OC1C[C@H]2CC[C@@H](C1)N2C)c1ccc(Br)cc1` (stereo partly specified) is 3.98 µM (active); for `Clc1cc(I)cc(Cl)c1NC1=NCCN1` it is 3.98 µM (active); for `O=C(CCCC1=NS(=O)(=O)c2ccccc2N1)N1CCC2(CC1)OCCO2` it is “inactive”.
`C[C@@H]1Cc2cc3c(cc2C(c2ccc(N)cc2)=NN1)OCO3`: the AC50 is 31.6 µM (active).
For the molecule `CCCCC/C=C\C/C=C\C/C=C\C/C=C\CCCC(=O)Nc1ccc(O)cc1`, the AC50 result was “inactive”.
Same read-out and setting: to `CCc1ccc(CCN2CCCCC2)nc1` belongs 1.58 µM (active); to `C[N+]1(C)[C@@H]2CC[C@H]1CC(OC(=O)[C@@H](CO)c1ccccc1)C2` (stereo partly specified), “inactive”.
Take `CC(C)COC(=O)OCN1C(=O)CN(CCN2CC(=O)N(COC(=O)OCC(C)C)C(=O)C2)CC1=O`: the AC50 entry was “inactive”.
In the case of `CC(C)[N+](C)(CCC(C(N)=O)(c1ccccc1)c1ccccc1)C(C)C`, the AC50 was 3.98 µM (active).
Take `CS(=N)(=O)CC[C@H](N)P(=O)(O)O` (stereo partly specified): the activity, negative = inhibition is -6.15% [at 11.4 µM].
Regarding `Cc1cccc(N2C(=O)NC(=O)/C(=C\c3cnn(-c4ccccc4)c3)C2=O)c1`, the AC50 entry is “inactive”.
For the molecule `COc1ccc2c(c1OC)CN1CCc3cc4c(cc3[C@H]1C2)OCO4`, the AC50 was 0.0631 µM (active).
In the case of `COc1ccccc1CC1C(=O)C2CCN1CC2` (stereo unspecified), the AC50 was 11.2 µM (active).
Take `C[N+](C)(C)[C@H](Cc1c[nH]c(=S)[nH]1)C(=O)O`: the activity, negative = inhibition was -8.35% [at 11.4 µM].
Turning to `O=S(=O)(c1ccccc1)N1CCCCC1c1cccnc1` (stereo unspecified), the AC50 result was “inactive”.
With `CN1CCN(c2ccc([N+](=O)[O-])c(N/N=C3\CN4CCC3CC4)c2)CC1`, the AC50 result was “inactive”.
On the same count and under the same terms, to `CCN1C[C@]2(C)CC[C@H](O)[C@@]34[C@@H]5CC6[C@@H](OC)C[C@@](O)([C@@H]5[C@@H]6O)[C@H](C[C@@H]23)[C@H]14` belongs “inactive”; to `CC(N)Cc1ccccc1Sc1ccc(O)cc1` (stereo unspecified), 10 µM (active); to `Cc1cc(NC(=O)CCC(=O)N2CCC3(CC2)OCCO3)no1`, “inactive”.
For `C[N+]1([O-])[C@H]2CC[C@H]1CC(OC(=O)[C@@H](CO)c1ccccc1)C2` (stereo partly specified), the activity, negative = inhibition is 17.4% [at 11.4 µM].
With `C[C@@]12CC[C@@H]3[C@H](CCC4=CC(=O)CC[C@]43C)[C@@H]1CC[C@@H]2C(=O)Cn1cnc2c(=S)nc[nH]c21`, the activity, negative = inhibition is 7.22% [at 11.4 µM].
As to `C[C@@]12CCC(=O)C=C1C=C[C@H]1[C@H]3CC[C@](O)(CCC(=O)O)[C@]3(C)CC[C@@H]12`, the AC50 entry was “inactive”.
On the same count and under the same terms, to `Cn1cnc(CCN)c1` belongs “inactive”; to `CNCCc1cnc[nH]1`, “inactive”; to `CN1C[C@@H](CS(=O)(=O)N(C)C)C[C@H]2c3cccc4c3c(cn4C)C[C@@H]21`, 3.98 µM (active).
As to `O=C(O)[C@H]1CCN1`, the AC50 result is “inactive”.
As for `NS(=O)(=O)C[C-]1C=C[CH]([Sb-]([Cl])([Cl])([Cl])([Cl])[Cl])C=C1.c1ccncc1` (stereo unspecified), the activity, negative = inhibition was 7.69% [at 11.4 µM].
Turning to `N#CC(=C(/N)Sc1ccccc1N)/C(C#N)=C(/N)Sc1ccccc1N`, the AC50 was 0.02 µM (active).
In the case of `O=C(O)c1ccccc1-c1c2cc(Br)c(=O)cc-2oc2[c]([Hg])c(O)c(Br)cc12`, the activity, negative = inhibition is -18.3% [at 25.6 µM].
For the molecule `Cc1ncc([N+](=O)[O-])n1CCN=[N+]=[N-]`, the activity, negative = inhibition is 0.431% [at 11.4 µM].
With `CCN1C[C@@]2(COC)[C@H]3[C@@H](OC)[C@H]4C1[C@@]3([C@H](OC)C[C@@H]2O)[C@H]1C[C@@]2(O)[C@@H](OC(=O)c3ccccc3)[C@@H]1[C@@]4(OC(C)=O)[C@H](O)[C@@H]2OC`, the AC50 entry was “inactive”.
Same read-out and setting: the figure for `COc1ccc2c3c1O[C@@H]1C(=O)CC[C@@]4(O)[C@@H](C2)N(CC2CC2)CC[C@]314` is 5.01 µM (active).
`CN1CCN(c2ccc3ccccc3n2)CC1`: the AC50 result was “inactive”.
As to `CC(C)C(=O)CP(=O)(O)O`, the activity, negative = inhibition is -4.98% [at 11.4 µM].
For the molecule `NCCc1c[nH]c2ccc(OC(=O)C(=O)O)cc12`, the activity, negative = inhibition was -17.3% [at 11.4 µM].
On to `O=C(O)CCCc1ccc(N(CCCl)CCCl)cc1`, for which the AC50 entry is “inactive”.
Regarding `C[C@H](N)[C@@H](O)c1ccccc1`, the AC50 result is “inactive”.
The same measure, in the same setting: the entry for `Cc1ccc(CCN2CC(C(=O)N3CCC4(CC3)OCCO4)CC2=O)cc1` (stereo unspecified) is “inactive”; for `CC(C)CNC(=S)NC1CC2CCCC(C1)N2Cc1ccco1` (stereo unspecified) it is 2 µM (active); for `CCCCC/C=C\C/C=C\C/C=C\C/C=C\CCCC(=O)NCC(=O)O` it is “inactive”.
For `Clc1ccc(C(c2ccc(Cl)cc2)n2cc[n+](C[C@@H](OCc3ccc(Cl)cc3Cl)c3ccc(Cl)cc3Cl)c2)cc1`, the AC50 is 0.0398 µM (active).
As to `O=C(O)c1nn(Cc2ccc(Cl)cc2Cl)c2ccccc12`, the AC50 result is “inactive”.
As for `CC(=O)N1CCC2(CC1)CC(=O)c1cc(OCC(=O)N3CCN(C)CC3)ccc1O2`, the AC50 result was “inactive”.
The same measure, in the same setting: to `C/C(=N\OC(=O)NC(C)C)c1sc(-c2ccc(Cl)cc2)nc1C` belongs “inactive”.
